Experiment [1] in a line: Cell Viability - HepG2 (AID 433; calls by dose curve;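 note: potency is the fitted concentration of half-maximal effect; cells exposed to compound for 40 hours; potency for ATP loss meaning cytotoxicity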). The conditions noted are these: qHTS. The procedure, abridged: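 Read-out is luciferase-based quantitation of cellular ATP as a measure of viable HepG2 cells after 40 h treatment at 37 °C. Signal decrease is scaled between DMSO-only and 100 uM tamoxifen controls, with AC50 fitted by the Hill equation.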
Experiment [2] in a line: Cell Viability - Mesenchymal (AID 546).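 Note: cells exposed to compound for 40 hours before reading; 0% = DMSO only and -100% = 100 µM tamoxifen.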 The note with it: mesenchymal cells viability, qHTS; series mostly up to 91.7 µM. The procedure, abridged: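 Normal human renal glomerulus-derived kidney mesenchymal cells, 1000 per well in complete medium, were treated with compounds for 40 hr at 37 °C. Viability was read as intracellular ATP by CellTiter-Glo luminescence; AC50 values came from Hill-equation fits of qHTS concentration-response data.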

Experiment [3] in a line: Cellular Toxicity (caspase-3) MRC-5 (AID 659).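 Note: cells exposed to compound for 16 h at 37 °C.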 The note with it: MRC-5 cells, luminescence, normalized: DMSO 0%, 10 µM staurosporine 100%; series mostly up to 91.7 µM. A digest of the protocol:
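Luminescence from caspase-cleaved aminoluciferin substrate (Caspase-Glo 3/7, 1 hr RT) reports caspase 3/7 activity in MRC-5 lung fibroblasts after 16 hr compound exposure. Normalized to DMSO basal and 10 uM staurosporine as 100%; AC50 from Hill fits.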

The nature of experiment [4]: Cellular Toxicity (caspase-3) SK-N-SH (AID 661). The note with it: SK-N-SH caspase-3 activation, qHTS; series mostly up to 91.7 µM. The procedure, abridged: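 Human neuroblastoma SK-N-SH, 1500 cells/well, 5 hr pre-incubation, then compound 16 hr, 37 °C. Caspase-Glo 3/7 reagent, 1 hr RT, luminescence. Norm. to DMSO/10 uM staurosporine; Hill-fit AC50.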
The nature of experiment [5]: Cellular Toxicity (caspase-3) NIH 3T3 (AID 666).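 Note: caspase signal read after 16 h compound exposure; 0% = DMSO basal and 100% = 100 µM tamoxifen stimulation.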 The note with it: NIH 3T3 caspase-3 activation, apoptosis/toxicity; series mostly up to 92.2 µM. The procedure, abridged:
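Luminescence from aminoluciferin released by caspase-3/7 cleavage of a peptide substrate served as read-out. Mouse fibroblast NIH 3T3 cells were exposed to compounds over a concentration range for 16 hours, and AC50 values came from standard Hill modelling.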

The nature of experiment [6]: Cell Viability - LYMP2-004 (AID 966).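 Note: plate controls were DMSO only for no effect and tetraoctylammonium bromide control for full effect; nearly all actives have a fitted effect of over 65% in size.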 The conditions noted are these: LYMP2-004 lymphoblastoid cell viability, qHTS; series mostly up to 92.2 µM. The procedure, abridged:
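Cells seeded 2500/well, rested 5 hr at 37 C, dosed across a concentration series, incubated 24 hr at 37 C, then CellTiter-Glo added for 30 min at room temperature and luminescence read. Hill fitting gave AC50.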

A short description of experiment [7]: Cell Viability - LYMP2-021 (AID 974).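 Note: compound exposure lasts 24 hours at 37 °C; % is set by controls: 0 for no effect and ±100 for the full control effect; nearly all actives have a fitted effect of over 55% in size.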 The conditions noted are these: LYMP2-021 lymphoblastoid cells viability; series mostly up to 92.2 µM. The procedure, abridged:
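Plate 2500 lymphoblastoid cells per well and incubate 5 hr at 37 C. Add compounds over a concentration range and incubate 24 hr at 37 C. Add CellTiter-Glo, wait 30 min at room temperature, read luminescence.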

Experiment [8] in a line: Cell Viability - LYMP2-023 (AID 975).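 Note: cellular ATP measured by luciferase luminescence as viability proxy; cells exposed to compound for 24 hours at 37 °C; plate controls were DMSO only for no effect and 92 µM tetraoctylammonium bromide control for full effect; nearly all actives have a fitted effect of over 55% in size.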 The note with it: LYMP2-023 lymphoblastoid cell viability; series mostly up to 92.2 µM. A digest of the protocol:
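2500 cells/well, 5 hr 37 C; cpd 24 hr 37 C; CellTiter-Glo, 30 min RT; luminescence. qHTS conc-response, Hill fit -> AC50. Pos ctrl tetraoctylammonium bromide.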

Experiment [9] can be described thus: Cell Viability - LYMP2-007 (AID 979).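 Note: cells exposed to compound for 24 h before reading; 0% = DMSO only and the negative end = 92 µM tetraoctylammonium bromide; nearly all actives have a fitted effect of over 60% in size.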 The note with it: LYMP2-007 lymphoblastoid cell viability; series mostly up to 92.2 µM. A digest of the protocol:
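Luminescent ATP signal (CellTiter-Glo) serves as the viability read-out after 24 hr compound treatment of lymphoblastoid cells in complete medium at 37 C. Concentration-response data were fitted to the Hill equation to give AC50 values.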

Experiment [10] in a line: Cell Viability - LYMP2-014 (AID 983).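 Note: cells exposed to compound for 24 h at 37 °C; plate controls were DMSO only for no effect and 92 µM tetraoctylammonium bromide for full effect; nearly all actives have a fitted effect of over 50% in size.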 The conditions noted are these: LYMP2-014 lymphoblastoid cells, viability qHTS; series mostly up to 92.2 µM. The procedure, abridged:
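Luminescent ATP signal (CellTiter-Glo, 30 min at room temperature) serves as the viability read-out after 24 hr compound exposure at 37 C. Cells were seeded at 2500 per well and settled 5 hr beforehand.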

The nature of experiment [11]: Cell Viability - LYMP2-026 (AID 989).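 Note: cells exposed to compound for 24 h at 37 °C; % is set by controls: 0 for no effect and ±100 for the full control effect; nearly all actives have a fitted effect of over 50% in size.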 The conditions noted are these: LYMP2-026 lymphoblastoid cell viability, qHTS; series mostly up to 92.2 µM. The procedure, abridged:
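Luminescent ATP signal (CellTiter-Glo, 30 min room temperature) measures viable lymphoblastoid cells after 24 hr compound treatment at 37 C. Decreased ATP reflects acute toxicity; AC50 values come from Hill-equation modeling.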

For experiment [12], the target named is Retinoic acid receptor RXR-alpha (Homo sapiens) (UniProt P19793). Nature of the experiment: qHTS assay for small molecule agonists of retinoid X receptor alpha signaling (AID 588544; calls by dose curve;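 note: 0% = DMSO basal wells and 100% = reference agonist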). The conditions noted are these: HEK293T RXRa-UAS-bla, beta-lactamase reporter, 18 h; series mostly up to 76.7 µM.
Sequence of Retinoic acid receptor RXR-alpha (Homo sapiens) (P19793 whole entry, looked up): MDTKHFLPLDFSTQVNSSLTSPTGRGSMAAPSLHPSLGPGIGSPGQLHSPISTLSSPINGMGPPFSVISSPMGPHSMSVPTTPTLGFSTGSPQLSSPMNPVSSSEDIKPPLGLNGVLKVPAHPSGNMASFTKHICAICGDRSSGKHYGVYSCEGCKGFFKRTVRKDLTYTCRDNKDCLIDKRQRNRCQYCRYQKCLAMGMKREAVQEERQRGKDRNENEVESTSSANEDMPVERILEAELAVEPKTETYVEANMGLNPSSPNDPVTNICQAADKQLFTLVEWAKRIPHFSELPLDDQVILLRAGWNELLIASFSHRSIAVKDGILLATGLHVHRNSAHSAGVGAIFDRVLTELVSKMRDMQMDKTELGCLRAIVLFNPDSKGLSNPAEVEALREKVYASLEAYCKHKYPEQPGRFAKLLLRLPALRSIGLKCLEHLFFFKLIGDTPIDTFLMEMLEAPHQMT
For experiment [13], the target named is Voltage-gated inwardly rectifying potassium channel KCNH2 (Homo sapiens) (UniProt Q12809). Nature of the experiment: qHTS Assay for Small Molecule Inhibitors of the Human hERG Channel Activity (AID 588834).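 Note: lower thallium flux fluorescence means stronger hERG block; nearly all actives have a fitted effect of over 50% in size.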 Note: potency is the fitted concentration of half-maximal effect. The conditions noted are these: U2OS BacMam hERG, FluxOR thallium flux fluorescence; series mostly up to 92.2 µM. A digest of the protocol: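 hERG-BacMam U2OS, 2000 cells/well; 0.7X FluxOR loading 1 hr RT dark; cpd ~10 min 37 °C; stim buffer; FDSS fluorescence 2 min @ 1 s; AC50 Hill fit.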
Sequence of Voltage-gated inwardly rectifying potassium channel KCNH2 (Homo sapiens) (Q12809 whole entry, looked up): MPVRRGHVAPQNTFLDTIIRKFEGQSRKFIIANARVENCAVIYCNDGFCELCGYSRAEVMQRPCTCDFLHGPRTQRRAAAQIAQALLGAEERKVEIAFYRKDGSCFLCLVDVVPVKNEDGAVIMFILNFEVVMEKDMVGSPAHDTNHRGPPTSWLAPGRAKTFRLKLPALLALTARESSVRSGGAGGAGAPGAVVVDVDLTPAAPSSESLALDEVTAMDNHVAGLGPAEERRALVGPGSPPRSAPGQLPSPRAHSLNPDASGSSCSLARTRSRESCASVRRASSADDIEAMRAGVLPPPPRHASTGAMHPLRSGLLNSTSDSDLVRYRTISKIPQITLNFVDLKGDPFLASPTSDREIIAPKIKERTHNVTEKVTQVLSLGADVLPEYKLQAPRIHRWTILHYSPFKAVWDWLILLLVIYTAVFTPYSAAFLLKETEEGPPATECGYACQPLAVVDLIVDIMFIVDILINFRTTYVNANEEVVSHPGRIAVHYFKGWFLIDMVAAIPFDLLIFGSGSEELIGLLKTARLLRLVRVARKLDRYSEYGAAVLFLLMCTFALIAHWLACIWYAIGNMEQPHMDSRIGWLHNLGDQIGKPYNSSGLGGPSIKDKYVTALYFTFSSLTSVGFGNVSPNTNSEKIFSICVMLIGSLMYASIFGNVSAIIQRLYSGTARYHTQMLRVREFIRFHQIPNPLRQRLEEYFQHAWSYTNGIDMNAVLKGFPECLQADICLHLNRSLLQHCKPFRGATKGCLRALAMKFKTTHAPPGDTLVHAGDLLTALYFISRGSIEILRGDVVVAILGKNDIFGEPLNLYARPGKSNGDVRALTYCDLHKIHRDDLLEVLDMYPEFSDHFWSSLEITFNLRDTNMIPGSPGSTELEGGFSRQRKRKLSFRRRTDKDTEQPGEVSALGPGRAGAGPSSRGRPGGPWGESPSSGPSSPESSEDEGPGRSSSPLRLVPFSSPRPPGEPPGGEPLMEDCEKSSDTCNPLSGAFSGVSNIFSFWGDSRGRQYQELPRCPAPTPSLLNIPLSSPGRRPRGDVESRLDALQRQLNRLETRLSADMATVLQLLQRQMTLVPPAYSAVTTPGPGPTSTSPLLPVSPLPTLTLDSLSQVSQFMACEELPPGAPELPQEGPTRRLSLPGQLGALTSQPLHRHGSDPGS

The nature of experiment [14]: qHTS assay for small molecule disruptors of the mitochondrial membrane potential - 5 hr assay (AID 651755; calls by dose curve; note: % is set by controls: 0 for no effect and ±100 for the full control effect; nearly all actives have a fitted effect of over 40% in size). The conditions noted are these: JC-1-type ratio dye; series mostly up to 92.2 µM. The procedure, abridged: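 HepG2 cells, attached overnight at 37C, were exposed to compound or DMSO for 5 hr at 37C, 5% CO2. Mito-MPS dye was then added for 30 min, and fluorescence read at 490/535 nm (monomers) and 540/590 nm (aggregates).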

Experiment [15] is described as follows: qHTS assay for environmental chemicals that activate the Aryl hydrocarbon Receptor (AhR) signaling pathway (AID 651777). Note: % of control where 0% means no effect; nearly all actives have a fitted effect of over 15% in size. The conditions noted are these: 1A2-DRE human hepatoma cells, luciferase, 24 h; activation: active compounds read high. The procedure, abridged:
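AhR activation is scored as a rise in luciferase from a stable DRE–CYP1A2 promoter construct in human hepatoma cells. Treatment lasts 24 hr at 37 C; detection uses One-Glo after 30 min at room temperature.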

Experiment [16] in a line: qHTS assay for small molecule agonists of the antioxidant response element (ARE) signaling pathway measured by Nrf2-dependant transcriptional activity (AID 720636; active = well fitted curve in the direction sought with a large enough effect in the repeat runs; an effect the other way counts as inactive or inconclusive;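 note: HepG2 cells with an ARE-driven luciferase reporter; % of control where 0% means no effect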). The conditions noted are these: ARE-luc HepG2, Nrf2 luciferase reporter, 16 h; series mostly up to 92.4 µM. The procedure, abridged:
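First, ARE-luc HepG2 cells attached for 6 hr at 37 C in 1% dialyzed FBS medium. Next, compound or DMSO was added and incubated 16 hr. Finally, ONE-Glo reagent was added and luminescence measured after 30 min.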

The nature of experiment [17]: Cell Viability - HUV-EC-C (AID 542).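 Note: cells exposed to compound for 40 hours; % is set by controls: 0 for no effect and ±100 for the full control effect; nearly all actives have a fitted effect of over 35% in size.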 The conditions noted are these: HUV-EC-C endothelial cell viability, qHTS; series mostly up to 92.2 µM. A digest of the protocol: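 qHTS cytotoxicity: HUV-EC-C, 1000 cells/well, 5 hr settle, compound 40 hr 37 °C, CellTiter-Glo, luminescence. AC50 via Hill equation.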
Experiment [18] in a line: Cell Viability - LYMP2-017 (AID 972).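 Note: cells exposed to compound for 24 hours at 37 °C; % is set by controls: 0 for no effect and ±100 for the full control effect; nearly all actives have a fitted effect of over 55% in size.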 The conditions noted are these: LYMP2-017 lymphoblastoid cell viability; series mostly up to 92.2 µM. A digest of the protocol: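 2500 cells/well, 5 h 37 C; cpd 24 h 37 C in complete medium; CellTiter-Glo, 30 min RT; luminescence (ATP). AC50 via Hill fit, qHTS.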
Experiment [19] is described as follows: Cell Viability - LYMP2-006 (AID 978).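 Note: cells exposed to compound for 24 hours; % is set by controls: 0 for no effect and ±100 for the full control effect; nearly all actives have a fitted effect of over 60% in size.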 The conditions noted are these: LYMP2-006 lymphoblastoid cell viability, qHTS; series mostly up to 92.2 µM. The procedure, abridged: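 Cells are seeded at 2500 per well and rested 5 hr at 37 C. Compounds are added across a concentration series for 24 hr at 37 C, after which ATP is quantified by luciferase luminescence.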

The nature of experiment [20]: qHTS assay for small molecule activators of the p53 signaling pathway (AID 651743; active = well fitted activation curve with a large enough effect in the signal ratio, not every such curve was filed as active; the % refers to the signal ratio; note: % of control where 0% means no effect). The note with it: HCT-116 p53RE-bla, beta-lactamase FRET ratio, 16 h; activation: active compounds read high. A digest of the protocol:
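Cell-based beta-lactamase reporter (p53 response elements, HCT-116 background). After a 5-hour preincubation, cells received compound for 16 hours at 37 C; substrate development ran 2 hours at room temperature.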

SMILES strings stand for the structures. Values joined by “and” are separate entries in the source; they are usually repeats but may differ in a detail not shown here. Equal entries are not always repeated. Values without a mark were called inactive. Records with an inconclusive call do not appear. Active and inactive are the calls of the source. Unless noted, calls come from the whole dose curve; as a rule, active = well fitted curve in the direction sought with a large enough effect; inconclusive = small, poorly fitted or top-dose-only effect, or another doubt; inactive = no such curve, though single readings can be large; an effect the other way counts as inactive or inconclusive.

In the case of `Brc1cccc(-c2ccccc2)c1`, the Potency in experiment [1] was over 92 µM; in experiment [13], 35.5 µM (active). In addition, the Potency entry in experiment [2], in [4], in [5], in [6], in experiment [7] and in experiment [8] was “inactive” throughout. For the same compound, the Potency entry in experiment [9], in experiment [10], in experiment [11], in experiment [14] and in experiment [16] was “inactive” throughout. Besides, the call in experiment [3] and in experiment [12] was inactive. The activation in [15] was -0.116%.
As for `CC(C)(Cl)[N+](=O)[O-]`, the Potency entry in experiment [17], in experiment [2], in experiment [4], in experiment [5], in experiment [6] and in experiment [18] was “inactive” in each case. The Potency result in [7], in experiment [8], in experiment [19], in experiment [10], in experiment [11] and in [14] was “inactive” in each case. The Potency entry in [16] was “inactive”. In addition, the outcome in experiment [3] and in experiment [12] was inactive. In addition, the activation in experiment [20] was 3.96%; in experiment [15] it was -0.364%.
In the case of `O=C(Cc1ccccc1)OCc1ccccc1`, the Potency in experiment [1] is over 92 µM. For the same compound, the Potency result in [2], in experiment [4], in experiment [6], in [18], in experiment [7] and in experiment [8] was “inactive” each time. In addition, the Potency entry in experiment [19], in experiment [10], in experiment [11], in experiment [14] and in [16] was “inactive” throughout. Further, the compound was called inactive in [3].
As for `C1CC2OC2CC1C1CO1` (stereo unspecified), in experiment [1], the Potency is over 92 µM. For the same compound, the Potency entry in experiment [17], in experiment [2], in experiment [5], in experiment [6], in experiment [18] and in [7] was “inactive” in each case. Besides, the Potency result in [19], in experiment [9], in experiment [10], in experiment [11], in experiment [13] and in [14] was “inactive” each time. In experiment [16], the Potency entry was “inactive”. Further, in experiment [12], the outcome was inactive. Further, the activation was -4.75% and -3.06% in experiment [20]; 1.2% and -1.91% in experiment [15].
In the case of `CC(C)(OOC(C)(C)c1ccccc1)c1ccccc1`, the Potency in experiment [1] was over 92 µM; in experiment [13], 15.8 µM (active). Moreover, the Potency result in [17], in experiment [2], in experiment [5], in experiment [6], in experiment [18] and in experiment [7] was “inactive” in each case. Also, the Potency entry in experiment [19], in experiment [9], in [10], in experiment [11], in experiment [14] and in [16] was “inactive” throughout. The result in experiment [3] and in experiment [12] was inactive. In addition, the activation in experiment [20] is -3.14% and -2.07%.
Take `C=CCc1cc(OC)c2c(c1)OCO2`: the Potency result in experiment [17], in [6], in experiment [8], in experiment [19], in [9] and in [11] was “inactive” each time. For the same compound, the Potency entry in experiment [13], in experiment [14] and in [16] was “inactive” in each case. Moreover, the outcome in experiment [12] was inactive. The activation in experiment [20] is -0.222%.
On to `ClCC(Cl)Cl`, for which, in [1], the Potency was over 92 µM. Besides, the Potency entry in experiment [17], in [2], in [4], in experiment [5], in [6] and in [18] was “inactive” each time. Further, the Potency entry in experiment [7], in experiment [8], in experiment [9], in experiment [10], in experiment [13] and in experiment [16] was “inactive” in each case. For the same compound, the call in [12] was inactive. Further, the activation was -0.152% in experiment [20] and 1.04% in [15].
Turning to `ClCCOCOCCCl`, in [1], the Potency is over 92 µM. Moreover, the Potency entry in experiment [17], in experiment [2], in experiment [4], in experiment [5], in experiment [6] and in experiment [18] was “inactive” each time. Also, the Potency entry in experiment [8], in experiment [19], in experiment [9], in experiment [10], in [11] and in [13] was “inactive” in each case. Further, the Potency result in [14] and in [16] was “inactive” in each case. The compound was classed as inactive in experiment [3] and in [12]. In addition, the values for the activation in experiment [20] and in [15] were -4.18% and 0.193%, respectively.

Source of the values: PubChem BioAssay (NCATS).
